Results taken from the supplement of paper PMC3545927.
The list shows a part of the results. The hit rate among all sequences tested is not known here.

Target: furin, P09958
Assay: furin cleavage Z-score vs untreated control; higher = more cleavage, active = 3.5 or more, inactive = 1 or less, 8 variable residues between constant flanks
Method in brief: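 Abundance of DNA freed from bead-bound 8-mer peptide–cDNA fusions by purified furin was measured as sequencing read counts after PCR adapter tagging. Cutting ran 7.5, 15 or 30 min in 0.01 ml of 50 mM HEPES pH 7.5 with CaCl2 and NaCl at 1:10 enzyme:substrate. The cleavage Z-score expresses these log counts against furin-free reactions after lowess adjustment and median absolute deviation scaling.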

Sequence of furin, P09958 (P09958 whole entry): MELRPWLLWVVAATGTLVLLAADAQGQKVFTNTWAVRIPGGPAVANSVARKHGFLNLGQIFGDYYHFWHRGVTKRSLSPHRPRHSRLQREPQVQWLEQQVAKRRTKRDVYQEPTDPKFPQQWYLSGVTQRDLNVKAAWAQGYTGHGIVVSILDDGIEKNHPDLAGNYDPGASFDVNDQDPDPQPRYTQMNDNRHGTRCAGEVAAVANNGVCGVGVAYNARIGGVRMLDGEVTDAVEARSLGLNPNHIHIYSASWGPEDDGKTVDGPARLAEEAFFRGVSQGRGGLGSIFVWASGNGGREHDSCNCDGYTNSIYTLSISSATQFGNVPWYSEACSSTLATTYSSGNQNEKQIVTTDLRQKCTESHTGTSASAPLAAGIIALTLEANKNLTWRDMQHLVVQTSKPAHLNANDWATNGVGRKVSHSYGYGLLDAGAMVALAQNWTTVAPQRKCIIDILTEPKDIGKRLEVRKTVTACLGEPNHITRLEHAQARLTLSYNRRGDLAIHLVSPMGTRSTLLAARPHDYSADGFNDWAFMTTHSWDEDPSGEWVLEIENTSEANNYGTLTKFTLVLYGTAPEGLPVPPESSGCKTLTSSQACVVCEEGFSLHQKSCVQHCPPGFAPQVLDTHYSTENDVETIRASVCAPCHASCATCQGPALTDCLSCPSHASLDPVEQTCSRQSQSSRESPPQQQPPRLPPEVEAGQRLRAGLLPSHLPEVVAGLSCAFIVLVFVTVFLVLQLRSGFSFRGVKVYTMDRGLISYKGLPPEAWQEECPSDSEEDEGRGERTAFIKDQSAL

Sequence | furin cleavage Z-score (7.5 min) | furin cleavage Z-score (15 min) | furin cleavage Z-score (30 min)
CAATRDGKLPAGNASASA [HC284] | 0.288 (inactive) | -1.04 (inactive) | 0.353 (inactive)
CATMRIVGPRAGNASASA [HC1182] | 0.31 (inactive) | 1.38 | 0.463 (inactive)
CATTRCSGSWAGNASASA [HC1873] | -2.28 (inactive) | -0.493 (inactive) | -0.341 (inactive)
CAGCIITSLTAGNASASA [HC681] | -0.591 (inactive) | -0.913 (inactive) | -0.483 (inactive)
CAHEMEECSQAGNASASA [HC1795] | 0.638 (inactive) | -0.825 (inactive) | 0.0903 (inactive)
CAKNSRKLRGAGNASASA [FS-258] | 0.0851 (inactive) | 1.03 | 2.96
CAEPPRPRRGAGNASASA [FS-992] | -0.496 (inactive) | -0.299 (inactive) | 0.0496 (inactive)
CAASSRPRRGAGNASASA [FS-10] | 5.57 (active) | 4.59 (active) | 4.78 (active)
CAPIIRKSRGAGNASASA [FS-1472] | 10 (active) | 10.9 (active) | 7.97 (active)
CAPGRRPRRGAGNASASA [FS-68] | 10.4 (active) | 9.49 (active) | 8.86 (active)
CAGALRPRRGAGNASASA [FS-421] | 1.31 | 0.929 (inactive) | 0.673 (inactive)
CALIAFASRGAGNASASA [HC1120] | 0.403 (inactive) | -0.694 (inactive) | 0.0807 (inactive)
CAHLHQNIVDAGNASASA [HC506] | -0.675 (inactive) | -0.105 (inactive) | -1.09 (inactive)
CASPTTALVMAGNASASA [HC324] | 0.089 (inactive) | -0.626 (inactive) | -1.02 (inactive)
CARQRRAITVAGNASASA [FS-2509] | 4.39 (active) | 7.17 (active) | 7.22 (active)
CARQRRAFQVAGNASASA [FS-2508] | 1.92 | 4.22 (active) | 6.29 (active)
CARQPRVDFVAGNASASA [FS-2064] | -1.17 (inactive) | -0.264 (inactive) | -0.469 (inactive)
CARQRRARFVAGNASASA [FS-1770] | 6.58 (active) | 8.49 (active) | 7.14 (active)
CARNRRIITVAGNASASA [FS-3198] | 0.0348 (inactive) | -1.25 (inactive) | 0.314 (inactive)
CARQRRLVLVAGNASASA [FS-2764] | -0.772 (inactive) | -0.609 (inactive) | 1.17
CARERRYSTVAGNASASA [FS-2551] | -0.101 (inactive) | 1.01 | 0.281 (inactive)
CAVVCMSMSYAGNASASA [HC88] | -1.17 (inactive) | -0.925 (inactive) | 0.213 (inactive)

Sequence | furin cleavage Z-score (7.5 min) | furin cleavage Z-score (15 min) | furin cleavage Z-score (30 min)
CAPPSWDQMWAGNASASA [HC961] | 1.06 | -0.132 (inactive) | 1
CAVKNGTMRIAGNASASA [HC1180] | 2.3 | 1.25 | 0.508 (inactive)
CAHELRHRRHAGNASASA [FS-170] | 11 (active) | 10.9 (active) | 11 (active)
CARFRRKRRHAGNASASA [FS-854] | 9.74 (active) | 9.95 (active) | 7.32 (active)
CADTERKRRHAGNASASA [FS-411] | 8.87 (active) | 11 (active) | 9.59 (active)
CAAEARKNRPAGNASASA [FS-1508] | -0.91 (inactive) | 0.425 (inactive) | -1.59 (inactive)
CADLYLVTRHAGNASASA [HC725] | -0.523 (inactive) | -1.17 (inactive) | -0.885 (inactive)
CAPAIASLMAAGNASASA [HC1053] | -0.244 (inactive) | 1.04 | 0.347 (inactive)
CAFVPCHRPSAGNASASA [HC2307] | -1.81 (inactive) | 0.496 (inactive) | 0.113 (inactive)
CALHEYPVGSAGNASASA [HC1236] | -0.438 (inactive) | -0.864 (inactive) | -0.00108 (inactive)
CAEERARAKWAGNASASA [EK3] | 0.379 (inactive) | 1.71 | -0.287 (inactive)
CAEVVTSTWVAGNASASA [HC136] | 0.215 (inactive) | -1.42 (inactive) | -0.55 (inactive)
CAVVCDSMSYAGNASASA [HC92] | -1.45 (inactive) | 0.971 (inactive) | -0.149 (inactive)
CAEPEPDVAVAGNASASA [HC1242] | -1.24 (inactive) | -1.89 (inactive) | 0.391 (inactive)
CAFTTLPALSAGNASASA [HC500] | 1.12 | -0.632 (inactive) | 1.28
CARVSRFVTWAGNASASA [FS-1804] | 0.465 (inactive) | 2.02 | 2.57
CARFYRPVAVAGNASASA [FS-2670] | -2.66 (inactive) | -1.03 (inactive) | -2.39 (inactive)
CARVARFATSAGNASASA [FS-2529] | 2.89 | 4.14 (active) | 5.25 (active)
CARVARAMSIAGNASASA [FS-1797] | -0.644 (inactive) | 0.561 (inactive) | 2.57
CAHARKAVTHAGNASASA [HC1426] | -1.35 (inactive) | -0.868 (inactive) | 0.178 (inactive)
CARVARFVTHAGNASASA [FS-1798] | 0.861 (inactive) | 1.96 | 4.55 (active)
CARVARDVAVAGNASASA [FS-3113] | 9.5 (active) | 11.7 (active) | 9.58 (active)
